Screens from PubChem.
Mcl1-Bid inh: Mcl-1/Bid binding inhibitors, primary screen, biochemical, TR-FRET, 1536-well | 220,000 tested, 0.97% active | inhibition, % at 21.7 µM | TR-FRET Mcl-1/Bid-Dy647 peptide binding | AID 1021, 2008;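 active means compounds that cut the binding signal by more than half at the single screening dose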;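 further: His-tagged Mcl-1 with europium anti-His antibody binding Bid BH3 peptide; 0% = Mcl-1 plus peptide wells and 100% = peptide-only wells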
Bim-Mcl-1: inhibitors of Bim peptide binding to Mcl-1, primary screen, biochemical, bead-based flow cytometry, multiplex; Bim peptide-Mcl-1 binding; 190,000 tested, 0.1% active; inhibition, % at 10 µM; AID 1009, 2008; in the data active means inhibition above about 40%;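 further: 0% = no compound tracer wells and 100% = peptide blocker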
Mcl1 Noxa PPI: Mcl-1/Noxa binding inhibitors, primary screen, biochemical, TR-FRET, 1536-well. Induced myeloid leukemia cell differentiation protein Mcl-1 (Homo sapiens), Q07820. TR-FRET Mcl-1/Noxa peptide binding, 2 h. inhibition, % at 21.7 µM. 220,000 tested, 1.5% active. AID 1022, 2008;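 active means compounds that cut the protein-peptide binding signal by more than 50% relative to plate controls in a single-dose test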;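 further: His-tagged Mcl-1 with rhodamine Noxa BH3 peptide and terbium anti-His antibody; 0% = Mcl-1 plus Noxa peptide wells and 100% = peptide-only wells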
14-3-3 Bad PPI: inhibitors of 14-3-3 zeta/Bad binding, primary screen, biochemical, TR-FRET, bovine 14-3-3 zeta; TR-FRET 14-3-3zeta/Dy647-pBad peptide displacement, 1 h; inhibition, % at 21.7 µM; 220,000 tested, 0.71% active;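 active means inhibition above about 70%, limit read from the data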;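 further: 0% = full 14-3-3 plus peptide FRET controls and 100% = background without 14-3-3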
Target sequence (P63103 whole entry, looked up): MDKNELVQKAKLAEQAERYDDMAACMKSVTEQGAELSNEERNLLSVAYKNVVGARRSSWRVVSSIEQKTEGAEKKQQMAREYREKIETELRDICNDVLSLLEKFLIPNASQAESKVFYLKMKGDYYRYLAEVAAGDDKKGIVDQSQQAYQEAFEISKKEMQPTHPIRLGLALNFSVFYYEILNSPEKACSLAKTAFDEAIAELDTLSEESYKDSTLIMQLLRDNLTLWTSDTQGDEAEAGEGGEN
p47phox inh: p47phox/p22phox peptide binding inhibitors, primary screen, biochemical, uHTS, NADPH oxidase regulatory subunit; Neutrophil cytosol factor 1 (Homo sapiens), P14598; fluorescence polarization, 2 h; inhibition, % at 24.7 µM; 220,000 tested, 0.53% active; AID 1274, 2008;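 active means inhibition above about 30%, limit read from the data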;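 further: 0% = p47phox with labelled peptide and 100% = labelled peptide alone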
Target sequence (P14598 whole entry, looked up): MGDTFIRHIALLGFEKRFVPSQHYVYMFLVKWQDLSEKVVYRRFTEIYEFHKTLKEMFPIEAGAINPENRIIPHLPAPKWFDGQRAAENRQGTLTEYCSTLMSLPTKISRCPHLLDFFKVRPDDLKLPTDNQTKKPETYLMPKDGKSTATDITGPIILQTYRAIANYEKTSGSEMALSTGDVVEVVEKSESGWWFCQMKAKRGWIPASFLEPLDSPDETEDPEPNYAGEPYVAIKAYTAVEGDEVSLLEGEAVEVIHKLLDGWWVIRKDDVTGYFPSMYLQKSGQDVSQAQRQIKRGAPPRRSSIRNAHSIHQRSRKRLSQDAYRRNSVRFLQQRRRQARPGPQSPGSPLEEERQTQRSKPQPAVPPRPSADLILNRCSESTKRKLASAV
Active calls of the source: *; / = not tested or not shown; [ ] = remark or other dose. Sampled rows, rich in hits. Any-hit rate of the full collection: about 3.1%.

SMILES	Mcl1-Bid inh	Bim-Mcl-1	Mcl1 Noxa PPI	14-3-3 Bad PPI	p47phox inh
CCC(=O)NC(c1ccc(N(C)C)cc1)c1c(O)ccc2ccccc12 (stereo not drawn)	-17.8	1.0	51.0*	-2.4	-2.3
N=C1/C(=C\c2ccc(-c3cc(Cl)cc(Cl)c3)o2)C(=O)N=C2SC=C(c3ccccc3)N12	-11.7	-1.0	16.7	-8.2	-31.5
C=CCn1c(SCc2ccc([N+](=O)[O-])cc2)nnc1C(C)NC(=O)c1ccccc1 (stereo not drawn)	93.6*	0.0	14.7	-7.2	0.0
COc1cc(/C=N/NC(N)=O)cc([N+](=O)[O-])c1O	-11.1	5.0	52.2*	12.4	-0.4
COCCNC(=O)c1ccc2c(=O)n(CCOC)c(=O)[nH]c2c1	-11.0	-5.0	13.3	84.7*	-8.9
COc1cccc(C(=O)Nc2ccc(NC(C)=O)cc2)c1	-24.9	0.0	1.0	-0.5	-6.8
CCn1c(SCC(=O)Nc2ccc3c(c2)oc2ccccc23)nnc1-c1ccc(N)cc1	58.3*	2.0	55.8*	65.8	0.0
CN1C(=O)C(N=Nc2ccccc2C(=O)O)N(C)C1=S (stereo not drawn)	53.0*	-1.0	39.0	-19.3	-21.6
COC(=O)c1ccccc1Nc1ccccc1	-27.1	3.0	-9.9	-8.5	-3.7
C(=N\Nc1nc2ccccc2[nH]1)/C1CCCCC1	-59.0	1.0	-21.9	-20.8	-7.8
O=S(=O)(C(=CNc1ccccc1)S(=O)(=O)c1ccccc1)c1ccccc1	9.2	-5.0	3.1	2.2	-9.8
Cc1ccc(CNc2ccc(O)cc2)cc1	-18.5	1.0	51.8*	6.8	12.7
Cc1nc(NC(=O)c2ccccc2)sc1-c1csc(Nc2cccc(F)c2)n1	-51.0	-4.0	55.5*	70.6*	-30.2
CN(O)C(=O)Nc1ccc([N+](=O)[O-])cc1	-10.2	-2.0	2.1	-5.9	128.1*
CCC(=O)Nc1ccc(C(=O)Cn2nc(C(=O)O)c3ccccc3c2=O)cc1	-20.0	0.0	56.5*	-5.5	-18.2
c1ccc(-c2nn3c(Cn4nnc5ccccc54)nnc3s2)nc1	7.7	-1.0	54.8*	7.2	-3.7
CCOC(=O)c1c(-c2ccc(-c3ccccc3)cc2)csc1NC(=O)C1C2CCC(O2)C1C(=O)O (stereo not drawn)	24.8	-6.0	56.4*	9.9	-21.4
COc1cc(/C=N/Nc2ccc(C(F)(F)F)cn2)cc(OC)c1O	-19.0	0.0	56.8*	-6.5	-39.4
CNCCCOc1ccc(C)cc1Br	61.1*	0.0	25.2	23.7	-1.0
Cc1ccc(-n2[nH]c(=O)c(-c3ccccn3)c2C)cc1	-8.1	0.0	6.9	-1.6	-5.5
O=c1/c(=C\c2cccn2-c2ccccc2)sc2nc3ccccc3n12	-5.5	5.0	/	12.4	-29.9
CC1(C)CC(=O)C2=C(C1)N(c1ccccc1)C(N)=C(C#N)C2c1cccnc1 (stereo not drawn)	-33.6	2.0	0.5	-5.7	-10.7
CCn1c(C)nc2cc(C(=O)N/N=C/c3ccc(O)c(O)c3O)ccc21	42.3	11.0	95.2*	36.4	-5.3
Cc1nc(OCC(=O)c2ccc(Cl)cc2)c(C#N)c2c1COC(C)(C)C2	4.9	2.0	17.3	19.8	121.5*
Cc1ccc(Nc2nc(N)[nH]c(=O)c2N=O)cc1	-7.8	/	26.0	4.8	-9.2
SMILES	Mcl1-Bid inh	Bim-Mcl-1	Mcl1 Noxa PPI	14-3-3 Bad PPI	p47phox inh
CCN1C(=O)c2cccc3c(S(=O)(=O)Nc4ccccc4OC)ccc1c23	75.2*	-5.0	21.4	-7.8	-1.4
CC1(C)Cc2c(sc3[nH]c(=S)n(Cc4ccco4)c(=O)c23)CO1	-9.1	-5.0	30.4	4.5	-12.3
c1ccc(COc2ccc(OCCn3cncn3)cc2)cc1	2.1	0.0	12.1	2.9	-3.2
O=C(Nc1ccccc1SCC1CSc2nc3ccccc3c(=O)n21)c1ccccc1 (stereo not drawn)	-9.9	0.0	-10.5	3.3	-7.6
NC(=O)CC(NC(=O)c1cccc(Br)c1)c1ccc(NCCN2CCOCC2)c([N+](=O)[O-])c1 (stereo not drawn)	-32.1	/	2.9	7.7	-9.6
Cc1cc(C)c(S(=O)(=O)ON2C(=O)c3ccccc3C2=O)cc1C	-16.9	2.0	72.3*	3.0	-7.0
C1=C(CCNCC2CCCCC2)CCCC1	-18.9	1.0	18.7	9.6	3.0
Cc1ccc(C(=O)N/C(=C\c2ccc(C(C)C)cc2)C(=O)NCCCN2CCOCC2)cc1	-10.9	-1.0	51.1*	30.1	-8.8
COCCN(Cc1ccco1)C(=O)Cn1ncc2c(=O)oc3ccccc3c21	-50.3	/	-1.4	4.0	0.7
O=C(O)Cc1sc(N/N=C\c2ccccc2)nc1-c1ccccc1	-35.3	-3.0	61.9*	-10.7	-6.4
COc1ccc(C2C(C#N)=C(N)Oc3cc(O)ccc32)cc1OC (stereo not drawn)	-42.8	-2.0	6.0	-5.8	-3.2
Cc1cc(C)nc(NC(=O)CSc2nc3ccccc3o2)n1	-9.3	0.0	18.4	-10.3	42.5*
O=C(Cn1cc2c(n1)CCCCC2)NCc1ccccn1	-32.1	-1.0	-6.5	-2.2	43.4*
Nc1ccc(Sc2ccc([N+](=O)[O-])cc2)cc1	-34.4	0.0	20.3	-0.8	2.8
CCN1C(=O)[C@@H]2[C@H](C1=O)[C@@H]1C[C@H]3C(=O)N(CC)C(=O)[C@H]3[C@@H]3C1=C(C(=O)N1C(=O)OC(=NCC4CC4)[C@]31C)[C@@H]2C	-19.5	/	12.5	-4.0	-17.5
CCOC(=O)c1ccccc1NC(=O)c1c(O)c2ccccc2n(CC)c1=O	1.6	0.0	20.5	-11.3	-6.2
O=S(=O)(c1cccs1)N1CCCc2cccc(O)c21	-62.6	-1.0	12.3	74.2*	-5.9
Cc1ccc(C[n+]2cccc(-c3ccccc3)c2)c(C)c1	0.2	-3.0	11.1	0.3	-11.2
O=Cc1ccc(-c2ccccc2C(=O)O)o1	-20.6	0.0	10.3	-0.9	-9.8
COC(=O)C1=C(C)N(C)C(=O)NC1c1cc2c(cc1[N+](=O)[O-])OCO2 (stereo not drawn)	-23.3	0.0	52.5*	0.6	-2.6
Cc1ccc(C(=O)N/N=C/c2ccc(-c3ccccc3[N+](=O)[O-])o2)cn1	-30.4	0.0	18.6	4.7	-16.9
CCn1c(C)nc2cc(C(=O)N/N=C/c3cccc(OC)c3O)ccc21	-38.1	2.0	64.7*	-15.1	15.8
c1cc2c(cc1-c1csc(NNC3=NCCCCC3)n1)OCCO2	-49.5	-4.0	18.0	-11.2	-11.3
Cc1ccc(NC(=O)COC(=O)c2ccc3c(c2)NC(=O)C2CCCN32)cc1 (stereo not drawn)	-47.6	0.0	20.1	40.7	-38.6
CCOC(=O)c1cncc(O)c1	-137.4	/	9.0	1.5	2.1
O=C(Nc1nc(-c2cccs2)cs1)c1ccco1	-19.2	0.0	5.5	-21.0	-17.0
